# Hit rate of the full screen: of about 48,000 compounds, about 13,000 (27%) showed an effect of 50% or more. Some of the results follow.
# Tested on: Wolbachia pipientis
# Experiment: Anti-Wolbachia Cell-Based Screen
# Type: functional
# Set-up: scale not given: in the data most compounds retested in dose-response had high values
# Settings: 5 µM
row,SMILES,Percent Effect
1,CCOC(=O)C1CCN(C(=O)c2cc(F)ccc2-n2cnnn2)CC1,122.3%
2,Cc1cc(C)nc(Nc2cccc(C3CCCN(CC4CC4)C3)n2)n1 (stereo not drawn),109.6%
3,CC(O)CN1CCN(Cc2cccc(C(=O)N(C)C)c2)CC1 (stereo not drawn),-11.87%
4,CC(=O)NCC(=O)N1CCC2(CC1)NC(=O)CC2c1cccnc1.O=C(O)C(F)(F)F (stereo not drawn),7.13%
5,O=C(O)c1cc(S(=O)(=O)Nc2cc(F)ccc2F)cc2c1OCCO2,0.9161%
6,CCn1cnnc1CN(C)c1nccc(C2CCCC2)n1,-5.507%
7,COc1cccc(SCC(=O)N2CCCC(N3CCCC3=O)C2)c1 (stereo not drawn),3.036%
8,CCc1nc(C2CCCN2CC(=O)Nc2cc(C)no2)no1 (stereo not drawn),85.76%
9,Cc1cc(C)c(C(=O)N2CCOCC2c2c(C)nn(C)c2C)o1 (stereo not drawn),101%
10,CCc1cc(CNC(=O)C2CCCN(C(=O)NCC(C)C)C2)[nH]n1 (stereo not drawn),152.4%
11,Cc1ccn(-c2ccccc2NCc2scnc2C)n1,-9.292%
12,Cc1ccc(C(=O)N2CCO[C@H]3[C@H](OCCN(C)C)CC[C@@H]32)o1.O=C(O)C(F)(F)F,8.027%
13,O=C1CCc2cc(S(=O)(=O)NC(=O)c3ccc4c(c3)COC4)ccc2N1,-36.98%
14,COCCC1COC2(CCN(C(=O)CC3CCCC3)CC2)C1 (stereo not drawn),-6.475%
15,Cc1nn(C)c(N2CCOCC2)c1CNC1CCS(=O)(=O)C1 (stereo not drawn),-13.17%
16,Cc1ccc(S(N)(=O)=O)cc1C(=O)NC1CCN(C2CC2)CC1,102.7%
17,Cc1ccsc1CN(CCN(C)C)Cc1ccccn1,2.739%
18,Cc1ccc(CNC(=O)c2ccc(S(=O)(=O)N3C[C@@H]4C[C@H]3CN4)cc2)o1,13.35%
19,CN(Cc1ccc(-n2cncn2)cc1)Cc1ncc[nH]1,-14.86%
20,Cc1ccc(F)cc1NC(=O)CCn1cncn1,-7.237%
21,COC(=O)c1cccc(C(=O)N(C)Cc2ccsc2)c1,77.93%
22,COc1c(CNC2CCC(O)CC2)c(C(C)C)nn1C (stereo not drawn),106.7%
23,CC(NC(=O)CCC(=O)c1cccs1)c1nnc2n1CCC2 (stereo not drawn),109.2%
24,Cc1noc(C(C)C)c1C(=O)NS(=O)(=O)c1cccnc1,-12.13%
25,O=C(O)C(F)(F)F.O=C(O)C(F)(F)F.c1cc(CN2CC[C@H]3CO[C@H](CN4CCOCC4)[C@H]3C2)cs1,117.2%
26,CS(=O)(=O)N1CCCC12CCCN(C(=O)c1ccc[nH]1)C2 (stereo not drawn),-4.016%

row,SMILES,Percent Effect
1,Cc1cccc2[nH]c(C3CCN(C(=O)c4c[nH]c(=O)[nH]c4=O)CC3)nc12,-6.416%
2,COc1cccc(C(=O)NS(=O)(=O)c2cccc(C#N)c2)c1OC,-1.089%
3,C[C@@H]1CN(C(=O)c2ccccc2F)C[C@]12CCN(CCN(C)C)C2=O,90.27%
4,Cc1cccc(NC2CCN(C(=O)Nc3cc(F)ccc3F)CC2)n1,100.1%
5,N#Cc1cccc(CN2CCC3(CC(C(=O)NCC4CC4)=NO3)C2)c1 (stereo not drawn),-1.937%
6,OC(CNc1ccc(Cl)cn1)CN1CCOCC1 (stereo not drawn),-5.222%
7,O=C(NCCCN1CCCC1=O)Nc1ccc(Br)cc1Cl,29.75%
8,Cc1nnc(N2CCN(C(=O)NC3CC3)CC2)c(C(N)=O)c1C,-22.89%
9,CN(Cc1ccc(F)cc1)CC1(O)CCN(C(=O)c2ccncc2)C1 (stereo not drawn),120.1%
10,O=C(CCC1CCCC1)NCc1nnc2ccccn12,1.32%
11,CN(CCc1ccccc1)Cc1cc(C(=O)N2CCN(C)C(=O)C2)no1,103.8%
12,COc1ncnc2c1CCN(Cc1nccs1)CC2.O=C(O)C(F)(F)F,2.06%
13,CCS(=O)(=O)N1Cc2ccnn2CC(c2nc(C)no2)C1 (stereo not drawn),-5.084%
14,CC1=N[C@@]2(CC[C@@H]3CN(Cc4ccccc4C)C[C@@H]32)C(=O)N1CC1CC1.O=C(O)C(F)(F)F,101.1%
15,NCc1cnn(-c2ccccc2C(=O)NCc2ccncc2)c1,-9.699%
16,CN(C)S(=O)(=O)c1ccc(CN2CCC(c3ccccc3)C2)o1 (stereo not drawn),-9.641%
17,CC(=O)N1CC(=O)N(c2ccccc2)CC12CCN(Cc1nccs1)C2.O=C(O)C(F)(F)F (stereo not drawn),-14.31%
18,CN1CCN(Cc2cccc(NCc3cc[nH]n3)c2)CC1,-14.54%
19,CCc1nc(C)c([C@H]2CN(C)C[C@@H]2C(=O)Nc2ccccc2F)[nH]1,-8.421%
20,O=C(O)C[C@@H]1CCN(C(=O)c2cccs2)C[C@@H]1CCN1CCCCC1,-8.603%
21,Cc1ncsc1-c1nnc(C2CCN(Cc3ccccc3)CC2)o1,104.4%
22,CN(C)c1ccc(NC(=O)NCc2ccc(Cl)s2)cn1,9.088%
23,O=C(NC[C@H]1OC[C@@H](NC2COC2)[C@@H]1O)c1cccs1,4.392%
24,CCN(C)C1COC2(CCN(C(=O)c3cccc(Cl)c3)CC2)C1.O=C(O)C(F)(F)F (stereo not drawn),-32.01%
25,CC(C)(C)c1noc(CCCC(=O)N2CCNC(=O)C2)n1,-4.153%
26,Cc1nc(C(C)C)ncc1C(=O)N1CCC(c2ccccc2C(=O)O)C1 (stereo not drawn),-21.75%

row,SMILES,Percent Effect
1,Cc1cnc(C(=O)N2C[C@@H]3CN(CC4CCCC4)CCO[C@@H]3C2)cn1.O=C(O)C(F)(F)F,-8.351%
2,O=C(NC[C@H]1OC[C@@H](NC2CCC(F)(F)CC2)[C@@H]1O)c1ccccc1,-10.21%
3,C=C(C)CN(CC)C(=O)CN1CCCC1C(=O)N(C)C (stereo not drawn),1.656%
4,CN(C(=O)CCOc1ccccc1)C1CCN(CC2CCOC2)CC1 (stereo not drawn),-10.27%
5,CS(=O)(=O)N1Cc2ccccc2CC2(CCN(Cc3ccncc3)C2)C1 (stereo not drawn),115%
6,Cc1cc(-c2nn(C)c(Cl)c2CN2CCOCC(O)C2)no1 (stereo not drawn),7.686%
7,CCn1nc(C)cc1S(=O)(=O)N1CCC2(CCCN(C(C)C)C2=O)C1 (stereo not drawn),-24.78%
8,Cc1c(Cl)c(C(=O)N2CC(c3cccnc3)C2)nn1C,11%
9,CNC(=O)CN(C)c1cncc(OCc2ccccc2)n1,-7.002%
10,Cc1ccc(CN2C[C@H](C(=O)N3CCCCO3)[C@@H]3CCO[C@@H]3C2)o1.O=C(O)C(F)(F)F,-4.524%
11,c1sc(C2CCCCC2)nc1CN1CCn2c(nnc2C2CC2)C1,99.95%
12,Cc1nc[nH]c1CN1CCCn2nc(CN3CCC(F)(F)CC3)cc2C1,5.091%
13,Cc1[nH]/c(=N\C(=O)c2csc(NC3CC3)n2)sc1C,5.659%
14,COCCCN(Cc1ccncc1)C(=O)C1COc2ccccc2C1 (stereo not drawn),-18.33%
15,CCn1cc(CNc2ccc(N(C)CCOC)cn2)cn1,3.344%
16,O=C(NC[C@H]1OC[C@@H](N(CC2CC2)CC2CC2)[C@@H]1O)Nc1ccccc1,-9.212%
17,O=C(N1CCOCC1)N1CCc2ncnc(NC3CCC3)c2CC1.O=C(O)C(F)(F)F,91.29%
18,COc1cc(OC)cc(N2CCC(NCc3cc[nH]n3)C2)c1 (stereo not drawn),-8.563%
19,COC(=O)C(NC(=O)CCOC(C)C)c1cc(F)ccc1F (stereo not drawn),85.02%
20,CNC(=O)CCc1cc(C)nc(C2CCN(C3CCCCC3)CC2)c1,132.7%
21,CCN1CCC(CC(=O)N2CCn3cccc3C2c2cccnc2)CC1 (stereo not drawn),-1.172%
22,O=C1NCC(C(=O)Nc2ncc(Cc3ccccc3)s2)N1 (stereo not drawn),107.9%
23,N#Cc1ccc(CNC(=O)NCCC(=O)NC2CCCC2)c(F)c1,1.823%
24,CCCN(C(=O)c1ccc(-n2ccnn2)cc1)c1cccnc1,-3.595%
25,Cc1ccc2cc(C(=O)NCCn3nc4ccccn4c3=O)[nH]c2c1,12.5%
26,Cc1ccc(CNC(C)c2cc(F)ccc2N2CCN(C)CC2)o1 (stereo not drawn),-9.069%

row,SMILES,Percent Effect
1,O=C(C1CCOCC1)N1CC[C@H](O)[C@@H]1Cc1cccnc1,108.8%
2,O=C(CCOCC(F)(F)F)NS(=O)(=O)c1cccnc1,3.556%
3,CC(=O)c1cnc(NCCN2CCCC2)nc1C,107.9%
4,COc1ccc(CN(C(=O)C2CCCO2)c2ccncc2)cc1 (stereo not drawn),-15.48%
5,CCOC(C)c1noc(CN(C)C(=O)c2ccncc2)n1 (stereo not drawn),-13.27%
6,O=C1NCCCCC1Sc1ccccc1F (stereo not drawn),86.32%
7,CN1CCC2(CC1)CN(Cc1ccc(C3CCCCO3)o1)CCCN2C (stereo not drawn),6.017%
8,C=C(C)COc1cccc(C(=O)N(C)C(C)c2ccncn2)c1 (stereo not drawn),-7.553%
9,Cc1nc(CN2CCOCC3(CCN(c4cccnc4)CC3)C2)cs1.O=C(O)C(F)(F)F.O=C(O)C(F)(F)F,4.008%
10,O=C1NCCN(C(=O)c2cn3ccsc3n2)C1c1cccc(F)c1 (stereo not drawn),-4.51%
11,O=C(c1cnc2[nH]c(=O)[nH]c(=O)c2c1)N1CCCC1C1CCCC1 (stereo not drawn),-0.6345%
12,CC(C)OCc1ccc(CNC(=O)CC(F)(F)F)cc1,28.04%
13,CCN(CC1CCOC1)C(=O)c1cc(F)ccc1N1CCN(C)CC1 (stereo not drawn),87.35%
14,NCc1cccc(-c2cccnc2C(=O)NCCN2CCCC2)c1,177.6%
15,CC(C)c1cc(N2CCC(NS(C)(=O)=O)CC2)n2nccc2n1,-0.6269%
16,COc1ccccc1N1CCC(N2CCOCC(CO)C2)CC1 (stereo not drawn),9.24%
17,Cc1[nH]nc2ncc(C(=O)N3CCN(CC(C)C)CC3)cc12,0.1242%
18,O=c1[nH]nc2nc(N3CCSCC3)ccn12,-3.985%
19,COc1cc(C)nc(N2CCN(C(=O)CCc3ccncc3)CC2)n1,-15.67%
20,O=C(c1cccc(-c2ncc[nH]2)c1)N1CCC(N2CCCC(O)C2)CC1 (stereo not drawn),-7.829%
21,Cc1cnc(C)c(N2CCC(c3nnc(CN(C)C)n3C3CC3)CC2)n1,5.849%
22,CCN(CC)C(=O)CCCNC(=O)Cc1nc(-c2ccco2)oc1C,-23.46%
23,CCN1C[C@@H]2CN(C(=O)c3cccn3C)C[C@@H]2C1=O,-32.3%
24,Cc1ccc(NCCCNc2nccc(-c3cn(C)nc3C)n2)nc1,4.133%
25,O=C(c1coc(COc2cccc3cnccc23)n1)N1CCCCCC1,5.374%
